Data on 40 compounds can be found in PubChem BioAssay (NCATS).

Records with an inconclusive call do not appear. Values without a mark were called inactive.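 The calls were made as follows: active = compounds whose dose-response curve shows a full or clear partial loss of cell viability, called from curve shape rather than a numeric limit; inconclusive = weak partial curves or an effect only at the top dose; inactive = no dose-dependent loss of viability.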
Potency is read from the fitted curve at half-maximal effect.

The nature of this experiment: Cell Viability - Hek293 (AID 427).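 Also: cells exposed to compound for 40 hours at 37 °C before reading.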 The conditions noted are these: qHTS. The text has this:
NIH Chemical Genomics Center [NCGC]
NIH Molecular Libraries Screening Centers Network [MLSCN]
National Institutes of Environmental Health Sciences [NIEHS]
National Toxicology Program [NTP]
We have developed a 1536-well cell-based assay for quantitative high throughput screening (qHTS) against a number of cell lines to determine in vitro cytotoxicity of small molecules. This particular assay uses the Hek 293 cell line which is derived from human embryonic kidney cells (transformed with adenovirus).
NCGC Assay Protocol Summary:
The CellTiter-Glo luminescent cell viability assay (Promega) is a homogeneous method to measure the number of viable cells in culture. The end point readout of this assay is based on quantitation of intracellular ATP, an indicator of metabolic activity, using the luciferase reaction. Luciferase catalyzes the oxidation of beetle Luciferin to oxyluciferin and light in the presence of ATP. The luminescent signal is proportional to amount of ATP present.
Using the CellTiter-Glo luminescent cell viability assay, the amount of cellular ATP was measured in the Hek293 cell line with complete culture medium following compound treatment for 40 hours. The assay was performed in opaque white Kalypsys 1536-well plates. In the screen, tamoxifen and doxorubicin were used as positive controls. Library compounds were measured for their ability to cause acute toxicity in the cell line, as reflected by a decrease in intracellular ATP levels, in a concentration-dependent manner. Data were normalized to the controls for basal activity (DMSO only) and 100% inhibition (100 uM tamoxifen). AC50 values were determined from concentration-response data modeled with the standard Hill equation.
qHTS protocol fo CellTiter Glo Hek 293 cellular assay
[Step] [Parameter] [Value] [Description]
2. Time; 5 hr; 37 °C incubation
4. Controls; 23 nL; Tamoxifen 0.34 uM to 100 uM & Doxorubicin 0.02 nM to 100 uM
5. Time; 40 hr; 37 °C incubation
6. Reagent; 5 uL; CellTiter Glo reagent
7. Time; 20 min; Room Temperature
8. Detection; Luminescence; Viewlux plate reader
Keywords: cell viability, cytotoxicity, Hek293 cell line, luminescence, NTPHTS, NTPHTS_NCGC, NIEHS, EPA, DSSTox, MLSMR, MLSCN, NIH Roadmap, qHTS, NCGC
In general terms: In qHTS, concentration-response curves come from the screen itself.
For the compound `BrC(Br)Br`, the Potency is above 92 µM.

Turning to `Cl/C=C\Cl`, the Potency is above 92 µM.

Take `ClCC(Cl)CCl`: the Potency is above 92 µM.

Consider `CCCCC#N`, for which the Potency was above 92 µM.

With `Cc1coc2c1CCC(C)C2` (stereo not given), the Potency is above 92 µM.

With `C=CCCC#N`, the Potency is above 92 µM.

Turning to `ClCCOCOCCCl`, the Potency was above 92 µM.

As for `O=C(O)CCl`, the Potency is above 92 µM.

For `CC(C)[C@]12CC(=O)[C@H](C)[C@H]1C2`, the Potency was above 92 µM.

Turning to `C=CC(=O)OCC(C)C`, the Potency is above 92 µM.

For `C=CC=O`, the Potency was above 92 µM.

For the compound `CC(C)(C)c1ccccc1O`, the Potency is above 92 µM.

Turning to `c1ccc2c(c1)CCNC2`, the Potency is above 92 µM.

On to `CCCCOCC1CO1` (stereo not given), for which the Potency is above 92 µM.

As for `Nc1ccc(Cl)c(Cl)c1`, the Potency was above 92 µM.

Regarding `O=[N+]([O-])c1ccccc1O`, the Potency was above 92 µM.

Regarding `CC(C)(COCC1CO1)COCC1CO1` (stereo not given), the Potency is above 92 µM.

`O=C(O)C(Cl)Br` (stereo not given): the Potency is above 92 µM.

Turning to `O=Cc1ccc2c(c1)OCO2`, the Potency was above 92 µM.

For `ClC(Cl)Br`, the Potency is above 92 µM.

Regarding `Oc1cc(Cl)cc(Cl)c1`, the Potency was above 92 µM.

As to `Clc1cc(Cl)c(Cl)c(Cl)c1`, the Potency is above 92 µM.

Turning to `Nc1ccc(Oc2ccc(N)cc2)cc1`, the Potency is above 92 µM.

For `C=CCc1cc(OC)c2c(c1)OCO2`, the Potency is above 92 µM.

Take `CCCCCCCCCCCOC(=O)c1ccccc1C(=O)OCCCCCCCCCCC`: the Potency is above 92 µM.

As for `CCBr`, the Potency was above 92 µM.

For the compound `Cc1cc(C)cc(OP(=O)(Oc2cc(C)cc(C)c2)Oc2cc(C)cc(C)c2)c1`, the Potency was above 92 µM.

For `CC(C)(C)OOC(=O)c1ccccc1`, the Potency was above 92 µM.

Regarding `O=C(O)CBr`, the Potency was above 92 µM.

For the compound `O=C(O)C(Br)Br`, the Potency is above 92 µM.

Turning to `Nc1cccc2ccccc12`, the Potency was above 92 µM.

For the compound `O=C(Cl)c1ccccc1F`, the Potency is above 92 µM.

For `CCC(Cl)[N+](=O)[O-]` (stereo not given), the Potency is above 92 µM.

With `Cl/C=C/Cl`, the Potency was above 92 µM.

On to `CC(Cl)CCl` (stereo not given), for which the Potency was above 92 µM.

With `CC(C)Br`, the Potency was above 92 µM.

With `Nc1ccc(Cc2ccc(N)c(Cl)c2)cc1Cl`, the Potency is above 92 µM.

As to `CCCN(CCC)c1c([N+](=O)[O-])cc(C(F)(F)F)cc1[N+](=O)[O-]`, the Potency was above 92 µM.

Consider `CN(C)C(=O)Nc1cccc(C(F)(F)F)c1`, for which the Potency is above 92 µM.

Turning to `CCC#N`, the Potency is above 92 µM.
